Test results from the supplement of paper PMC10849652.
Targets with a hit are over-represented here; the source holds about 8,800 in all. About 0.5% of all pairs of compound and target were hits.

Key:
Assay in all cases: log2 fold change, soluble protein after heating vs DMSO (PISA); higher = thermal stabilisation; K562 lysate, 10 uM; active = over 0.2 and 3.5 SD of the protein, either way, in both replicates (recomputed)
[1] = compound: C1=CC=C(C=C1)[C@H](COC2=CC3=C(C=C2)NC(=O)N3)NC(=O)C4=CC=CN(C4=O)CC5=CC(=C(C=C5)F)F
How it was run: (§1)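 Pellets of K562 cells were dounce-homogenised in PBS pH 7.4 with 1 mM MgCl2, and the crude extract was held at 1 mg/mL protein for a 30 min treatment with 10 μM compound. Aliquots were heated for 3 min over 48°C-58°C and pooled before NP-40 was added to 0.5% at 4°C. The supernatant from 21,000xg for 90 min was quantified by TMTpro 16plex LC-MS/MS with channel sums equalised. Values are reported from duplicates as log-two fold change in thermal stability relative to solvent controls.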

[2] = compound: CC1=C(SC2=C1C(=N[C@H](C3=NN=C(N32)C)CC(=O)N)C4=CC=C(C=C4)Cl)C
How it was run: as §1

[3] = compound: CC1=C2C(=CC=C1)N=C(N(C2=O)C3=CC=CC=C3C)CN4C=NC5=C(N=CN=C54)N
How it was run: as §1

[4] = compound: Cc1sc2c(c1C)C(c1ccc(Cl)cc1)=N[C@@H](CC(=O)OC(C)(C)C)c1nnc(C)n1-2
How it was run: as §1

[5] = compound: c1ccc([C@@H]2C[C@H]2NC2CCNCC2)cc1
How it was run: as §1

Measured: log2 fold change

NIT2 (UniProt Q9NQR4)
UniProt Q9NQR4, sequence (Q9NQR4 whole entry, looked up): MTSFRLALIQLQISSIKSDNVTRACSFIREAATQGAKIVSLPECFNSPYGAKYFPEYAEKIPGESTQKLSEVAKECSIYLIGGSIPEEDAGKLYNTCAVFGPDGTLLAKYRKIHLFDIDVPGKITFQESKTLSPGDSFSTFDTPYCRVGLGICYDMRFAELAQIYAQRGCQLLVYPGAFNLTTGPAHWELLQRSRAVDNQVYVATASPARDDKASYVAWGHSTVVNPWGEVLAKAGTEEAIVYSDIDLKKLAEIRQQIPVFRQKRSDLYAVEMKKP
inactive: [1] -0.033 | [2] 0.017 | [3] 0.027 | [4] -0.007 | [5] 0.058

NCAPH (UniProt Q15003)
inactive: [1] -0.025 | [2] 0.015 | [3] 0.021 | [4] -0.023 | [5] 0.024

NUCB2 (UniProt P80303)
inactive: [1] 0.041 | [2] -0.005 | [3] -0.011 | [4] -0.021 | [5] 0.079

MTFP1 (UniProt Q9UDX5)
UniProt Q9UDX5, sequence (Q9UDX5 whole entry, looked up): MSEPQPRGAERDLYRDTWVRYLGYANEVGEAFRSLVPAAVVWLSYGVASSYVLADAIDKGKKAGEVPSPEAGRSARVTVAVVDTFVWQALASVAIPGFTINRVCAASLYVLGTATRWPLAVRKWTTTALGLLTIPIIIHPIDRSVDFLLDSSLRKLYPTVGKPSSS
inactive: [1] 0.005 | [2] -0.058 | [3] 0.03 | [4] 0.079 | [5] -0.222

NFATC1 (UniProt O95644)
inactive: [1] -0.006 | [2] 0.047 | [3] -0.017 | [4] 0.003 | [5] -0.127

NACC1 (UniProt Q96RE7)
inactive: [1] 0.013 | [2] -0.004 | [3] 0.027 | [4] 0.013 | [5] 0.033

NAA30 (UniProt Q147X3)
UniProt Q147X3, sequence (Q147X3 whole entry, looked up): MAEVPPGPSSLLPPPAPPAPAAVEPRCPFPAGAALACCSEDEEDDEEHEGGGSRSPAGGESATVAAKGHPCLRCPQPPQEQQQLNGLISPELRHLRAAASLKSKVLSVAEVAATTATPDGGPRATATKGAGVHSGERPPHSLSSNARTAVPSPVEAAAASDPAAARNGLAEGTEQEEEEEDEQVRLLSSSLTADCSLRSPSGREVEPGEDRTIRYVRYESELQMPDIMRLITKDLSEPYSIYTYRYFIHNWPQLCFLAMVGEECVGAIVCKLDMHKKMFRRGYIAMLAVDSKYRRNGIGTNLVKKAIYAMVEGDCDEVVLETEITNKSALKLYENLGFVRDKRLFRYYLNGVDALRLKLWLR
inactive: [1] 0 | [2] 0.018 | [3] 0.033 | [4] 0.02 | [5] -0.013

NAA35 (UniProt Q5VZE5)
inactive: [1] 0.004 | [2] 0.066 | [3] -0.023 | [4] -0.002 | [5] 0.086

NDC1 (UniProt Q9BTX1)
inactive: [1] 0.001 | [2] -0.055 | [3] 0.003 | [4] 0.02 | [5] -0.172

NAT1 (UniProt P18440)
inactive: [1] 0.049 | [2] -0.021 | [3] 0.012 | [4] 0.015 | [5] 0.011

NFATC2 (UniProt Q13469)
inactive: [1] 0.027 | [2] 0.073 | [3] 0.064 | [4] 0.031 | [5] -0.1

NFAT5 isoform 4 (UniProt O94916)
inactive: [1] -0.208 | [2] 0.11

NAA38 isoform 2 (UniProt Q9BRA0)
inactive: [1] -0.002 | [2] 0.02 | [3] 0.063 | [4] -0.005
active: [5] -0.344

MRPL58 (UniProt Q14197)
inactive: [1] 0.011 | [2] 0.029 | [3] 0.075 | [4] -0.002 | [5] 0.081

NFIC (UniProt P08651)
inactive: [1] 0.023 | [2] 0.018 | [3] -0.056 | [4] 0.052 | [5] -0.177

MRPL53 (UniProt Q96EL3)
inactive: [1] -0.056 | [2] -0.102 | [3] 0.079 | [4] -0.026 | [5] -0.093

MYH6 (UniProt P13533)
inactive: [1] -0.552 | [2] 0.239

OSBP2 (UniProt Q969R2)
inactive: [1] 0.021 | [2] 0.046 | [3] 0.019 | [4] -0.095 | [5] -0.439

OSBPL3 isoform 2 (UniProt Q9H4L5)
UniProt Q9H4L5, sequence (Q9H4L5 whole entry, looked up): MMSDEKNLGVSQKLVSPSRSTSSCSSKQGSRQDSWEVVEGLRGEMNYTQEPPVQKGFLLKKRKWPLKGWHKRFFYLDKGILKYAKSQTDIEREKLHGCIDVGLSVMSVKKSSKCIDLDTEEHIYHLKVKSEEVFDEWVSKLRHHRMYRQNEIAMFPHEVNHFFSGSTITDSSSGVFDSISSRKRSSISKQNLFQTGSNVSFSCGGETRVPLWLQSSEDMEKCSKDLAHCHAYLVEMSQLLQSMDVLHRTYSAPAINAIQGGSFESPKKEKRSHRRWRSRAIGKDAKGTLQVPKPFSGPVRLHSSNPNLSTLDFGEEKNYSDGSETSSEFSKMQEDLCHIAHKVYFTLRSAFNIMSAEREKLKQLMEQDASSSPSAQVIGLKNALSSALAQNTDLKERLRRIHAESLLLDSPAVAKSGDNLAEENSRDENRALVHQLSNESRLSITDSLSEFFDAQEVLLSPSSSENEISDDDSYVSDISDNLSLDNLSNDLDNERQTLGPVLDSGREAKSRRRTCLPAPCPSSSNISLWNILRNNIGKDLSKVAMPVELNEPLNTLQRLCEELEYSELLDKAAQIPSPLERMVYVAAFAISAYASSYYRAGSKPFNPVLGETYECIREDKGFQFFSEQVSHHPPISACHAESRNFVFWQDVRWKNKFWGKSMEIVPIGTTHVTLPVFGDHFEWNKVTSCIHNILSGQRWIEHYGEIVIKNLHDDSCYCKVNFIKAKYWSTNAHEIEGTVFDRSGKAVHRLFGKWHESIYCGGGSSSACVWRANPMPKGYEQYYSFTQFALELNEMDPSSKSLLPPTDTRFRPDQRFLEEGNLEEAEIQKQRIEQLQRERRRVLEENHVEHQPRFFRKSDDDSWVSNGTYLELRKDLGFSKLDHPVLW
inactive: [1] -0.02 | [2] -0.018 | [3] 0.043 | [4] -0.017 | [5] 0.004

NELFCD (UniProt Q8IXH7)
inactive: [1] -0.035 | [2] 0.023 | [3] 0.018 | [4] 0.003 | [5] 0.025

NCAPD3 (UniProt P42695)
UniProt P42695, sequence (P42695 whole entry, looked up): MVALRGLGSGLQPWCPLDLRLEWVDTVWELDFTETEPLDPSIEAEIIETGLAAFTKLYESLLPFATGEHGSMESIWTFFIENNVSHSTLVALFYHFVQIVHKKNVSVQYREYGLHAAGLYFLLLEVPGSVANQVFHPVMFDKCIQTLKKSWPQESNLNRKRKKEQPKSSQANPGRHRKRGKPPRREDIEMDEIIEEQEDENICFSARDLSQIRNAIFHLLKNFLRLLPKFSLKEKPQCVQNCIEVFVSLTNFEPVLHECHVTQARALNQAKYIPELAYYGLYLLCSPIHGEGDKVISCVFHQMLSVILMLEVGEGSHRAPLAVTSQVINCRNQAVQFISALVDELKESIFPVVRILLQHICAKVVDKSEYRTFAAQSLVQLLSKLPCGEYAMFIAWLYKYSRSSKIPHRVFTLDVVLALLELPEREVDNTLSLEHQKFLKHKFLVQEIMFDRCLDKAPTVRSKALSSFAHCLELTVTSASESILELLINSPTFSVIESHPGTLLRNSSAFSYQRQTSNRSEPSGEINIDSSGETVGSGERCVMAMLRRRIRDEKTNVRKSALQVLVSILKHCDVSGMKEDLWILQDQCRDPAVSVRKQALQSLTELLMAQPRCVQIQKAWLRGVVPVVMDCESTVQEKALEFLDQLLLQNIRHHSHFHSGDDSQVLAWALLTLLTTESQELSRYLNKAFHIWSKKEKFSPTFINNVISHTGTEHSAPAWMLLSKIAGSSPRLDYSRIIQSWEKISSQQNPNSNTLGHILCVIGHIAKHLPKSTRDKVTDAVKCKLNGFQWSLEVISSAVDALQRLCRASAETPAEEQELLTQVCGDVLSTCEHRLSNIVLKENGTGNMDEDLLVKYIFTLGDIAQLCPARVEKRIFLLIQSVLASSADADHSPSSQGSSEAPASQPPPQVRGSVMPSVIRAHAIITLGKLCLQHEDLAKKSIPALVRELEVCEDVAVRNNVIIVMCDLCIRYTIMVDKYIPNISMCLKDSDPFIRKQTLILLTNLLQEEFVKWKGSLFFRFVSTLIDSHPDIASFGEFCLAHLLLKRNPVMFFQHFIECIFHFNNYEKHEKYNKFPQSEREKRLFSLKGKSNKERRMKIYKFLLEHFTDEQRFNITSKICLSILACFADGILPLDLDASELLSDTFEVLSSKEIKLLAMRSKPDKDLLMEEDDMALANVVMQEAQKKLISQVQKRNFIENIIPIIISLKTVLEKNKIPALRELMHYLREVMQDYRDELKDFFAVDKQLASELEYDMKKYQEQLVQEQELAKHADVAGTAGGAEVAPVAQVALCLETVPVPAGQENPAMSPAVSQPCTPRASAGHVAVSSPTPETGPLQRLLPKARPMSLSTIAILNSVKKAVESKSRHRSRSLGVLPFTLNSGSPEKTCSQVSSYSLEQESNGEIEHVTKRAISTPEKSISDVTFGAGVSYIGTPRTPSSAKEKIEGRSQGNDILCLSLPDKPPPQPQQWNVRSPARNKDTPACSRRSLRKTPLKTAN
inactive: [1] 0.028 | [2] -0.007 | [3] 0.046 | [4] -0.005 | [5] 0.016

NUDT4 (UniProt Q9NZJ9)
UniProt Q9NZJ9, sequence (Q9NZJ9 whole entry, looked up): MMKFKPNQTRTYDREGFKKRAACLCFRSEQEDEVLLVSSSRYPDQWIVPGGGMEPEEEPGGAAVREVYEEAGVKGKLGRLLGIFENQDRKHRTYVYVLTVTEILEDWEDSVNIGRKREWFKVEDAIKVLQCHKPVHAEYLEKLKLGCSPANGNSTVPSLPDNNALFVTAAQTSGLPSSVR
inactive: [1] 0.037 | [2] -0.025 | [3] 0.004 | [4] 0.075 | [5] 0.242

NEK7 (UniProt Q8TDX7)
inactive: [1] 0.03 | [2] -0.032 | [3] -0.004 | [4] -0.076 | [5] 0.026

NUP93 (UniProt Q8N1F7)
UniProt Q8N1F7, sequence (Q8N1F7 whole entry, looked up): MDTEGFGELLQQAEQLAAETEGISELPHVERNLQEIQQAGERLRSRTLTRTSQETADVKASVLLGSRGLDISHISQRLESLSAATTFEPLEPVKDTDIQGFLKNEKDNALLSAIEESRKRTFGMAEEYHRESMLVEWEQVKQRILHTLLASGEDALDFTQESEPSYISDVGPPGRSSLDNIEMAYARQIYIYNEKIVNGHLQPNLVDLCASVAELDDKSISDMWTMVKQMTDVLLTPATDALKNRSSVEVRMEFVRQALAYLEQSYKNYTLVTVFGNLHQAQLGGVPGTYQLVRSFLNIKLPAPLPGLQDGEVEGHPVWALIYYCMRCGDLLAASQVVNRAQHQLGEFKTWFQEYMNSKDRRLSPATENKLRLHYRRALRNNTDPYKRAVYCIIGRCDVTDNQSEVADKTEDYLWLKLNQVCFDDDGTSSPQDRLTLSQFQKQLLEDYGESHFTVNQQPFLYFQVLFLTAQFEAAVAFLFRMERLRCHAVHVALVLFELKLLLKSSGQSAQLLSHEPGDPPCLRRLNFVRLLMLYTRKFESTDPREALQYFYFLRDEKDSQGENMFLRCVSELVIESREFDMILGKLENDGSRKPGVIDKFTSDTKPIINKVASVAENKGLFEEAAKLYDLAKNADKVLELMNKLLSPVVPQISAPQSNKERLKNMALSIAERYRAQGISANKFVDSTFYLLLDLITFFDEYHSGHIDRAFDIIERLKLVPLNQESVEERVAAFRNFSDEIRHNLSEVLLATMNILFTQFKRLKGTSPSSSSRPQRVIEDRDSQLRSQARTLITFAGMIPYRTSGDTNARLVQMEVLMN
inactive: [1] -0.054 | [2] -0.017 | [3] -0.006 | [4] 0.007 | [5] 0.031

NIPSNAP3A (UniProt Q9UFN0)
UniProt Q9UFN0, sequence (Q9UFN0 whole entry, looked up): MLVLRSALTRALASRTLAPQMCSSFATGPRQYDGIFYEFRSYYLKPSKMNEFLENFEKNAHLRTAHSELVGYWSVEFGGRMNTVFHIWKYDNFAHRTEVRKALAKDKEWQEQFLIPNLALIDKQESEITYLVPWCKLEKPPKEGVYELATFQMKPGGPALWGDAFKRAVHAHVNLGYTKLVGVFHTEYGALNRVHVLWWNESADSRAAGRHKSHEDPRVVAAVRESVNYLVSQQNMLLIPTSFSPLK
inactive: [1] 0.083 | [2] -0.037 | [3] -0.013 | [4] -0.036
active: [5] 0.322

NNT (UniProt Q13423)
inactive: [1] -0.005 | [2] 0.052 | [3] 0 | [4] 0.015 | [5] 0.034

NPM3 (UniProt O75607)
inactive: [1] 0.172 | [2] -0.045 | [3] -0.009 | [4] -0.03 | [5] -0.157

NPLOC4 isoform 2 (UniProt Q8TAT6)
inactive: [1] 0.035 | [2] 0.017 | [3] 0.025 | [4] -0.012 | [5] -0.064

MTOR (UniProt P42345)
inactive: [1] -0.022 | [2] 0.004 | [3] 0.013 | [4] 0.014 | [5] 0.029

NDUFA4 (UniProt O00483)
inactive: [1] -0.019 | [2] -0.048 | [3] -0.063 | [4] 0.035 | [5] 0.287

MYCBP (UniProt Q99417)
UniProt Q99417, sequence (Q99417 whole entry, looked up): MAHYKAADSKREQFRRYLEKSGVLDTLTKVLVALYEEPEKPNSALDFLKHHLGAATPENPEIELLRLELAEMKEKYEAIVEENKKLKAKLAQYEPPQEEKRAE
inactive: [1] 0.043 | [2] -0.087 | [3] -0.013 | [4] -0.022 | [5] -0.27

NR3C1 isoform 3 (UniProt P04150)
active: [1] 0.292
inactive: [2] 0.034 | [3] -0.001 | [4] -0.035 | [5] 0.084

MSI2 (UniProt Q96DH6)
inactive: [1] -0.007 | [2] -0.007 | [3] -0.001 | [4] 0.048 | [5] 0.071

NAA16 (UniProt Q6N069)
inactive: [1] 0.027 | [2] 0.01 | [3] 0.168 | [4] 0.065

MYO1D (UniProt O94832)
inactive: [1] -0.006 | [2] 0.002 | [3] 0.015 | [4] -0.006 | [5] 0.02

NCAPH2 (UniProt Q6IBW4)
inactive: [1] 0.027 | [2] -0.001 | [3] 0.035 | [4] -0.005 | [5] 0.024

PARP14 (UniProt Q460N5)
inactive: [1] 0.021 | [2] -0.003 | [3] 0.063 | [4] -0.028 | [5] -0.045

NUP98 (UniProt P52948)
inactive: [1] -0.018 | [2] -0.03 | [3] 0.037 | [4] 0.052 | [5] -0.003

NIPBL (UniProt Q6KC79)
inactive: [1] 0.003 | [2] -0.055 | [3] -0.001 | [4] -0.014 | [5] -0.01

PAK1 (UniProt Q13153)
inactive: [1] 0.029 | [2] -0.009 | [3] -0.011 | [4] 0.015 | [5] -0.126

NUSAP1 (UniProt Q9BXS6)
UniProt Q9BXS6, sequence (Q9BXS6 whole entry, looked up): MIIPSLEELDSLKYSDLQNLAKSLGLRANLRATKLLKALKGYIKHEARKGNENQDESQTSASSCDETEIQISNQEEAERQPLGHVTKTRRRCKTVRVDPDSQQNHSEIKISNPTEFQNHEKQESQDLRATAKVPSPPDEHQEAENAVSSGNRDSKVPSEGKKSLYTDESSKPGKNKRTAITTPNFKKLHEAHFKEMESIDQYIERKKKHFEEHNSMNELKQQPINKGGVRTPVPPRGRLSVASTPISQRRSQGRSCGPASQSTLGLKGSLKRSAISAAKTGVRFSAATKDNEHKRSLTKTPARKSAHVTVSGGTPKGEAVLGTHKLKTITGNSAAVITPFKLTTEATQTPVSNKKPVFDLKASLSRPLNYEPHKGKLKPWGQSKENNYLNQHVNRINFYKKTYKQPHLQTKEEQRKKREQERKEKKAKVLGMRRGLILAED
inactive: [1] 0.039 | [2] 0.018 | [3] -0.001 | [4] 0.026 | [5] -0.223

NQO1 (UniProt P15559)
inactive: [2] 0.025 | [3] 0.223 | [4] -0.008 | [5] -0.016
active: [1] 0.433

OTC (UniProt P00480)
active: [5] -2.16
inactive: [1] -0.11 | [2] 0.131 | [3] -0.028 | [4] -0.38

NEBL isoform 2 (UniProt O76041)
inactive: [1] -0.025 | [2] -0.102 | [3] 0.018 | [4] -0.07 | [5] -0.094

NNMT (UniProt P40261)
inactive: [1] 0.003 | [2] 0.05 | [3] 0.027 | [4] -0.011 | [5] -0.027

NARS2 (UniProt Q96I59)
inactive: [1] 0.013 | [2] 0.024 | [3] 0.092 | [4] 0.053 | [5] -0.05

MYO1C (UniProt O00159)
inactive: [1] -0.025 | [2] -0.038 | [3] -0.051 | [4] -0.025 | [5] 0.033

MYCBP2 (UniProt O75592)
inactive: [1] -0.006 | [2] -0.003 | [3] 0.017 | [4] 0.005 | [5] -0.005

NUMB (UniProt P49757)
inactive: [1] 0.001 | [2] 0.034 | [3] 0.009 | [4] 0.004 | [5] -0.032

NPTN (UniProt Q9Y639)
inactive: [1] 0.026 | [2] -0.045 | [3] -0.038 | [4] -0.018 | [5] -0.006

NMRAL1 (UniProt Q9HBL8)
inactive: [1] -0.09 | [2] 0.049 | [3] 0.009 | [4] -0.071 | [5] -0.027

NBEAL2 (UniProt Q6ZNJ1)
inactive: [1] -0.047 | [2] 0.055 | [3] 0.015 | [4] -0.029 | [5] 0.044

NDUFAF5 (UniProt Q5TEU4)
inactive: [1] 0.078 | [2] 0.016 | [3] 0.026 | [4] -0.174 | [5] 0.004

NEK9 (UniProt Q8TD19)
inactive: [1] -0.002 | [2] 0.002 | [3] -0.033 | [4] 0.017 | [5] -0.032
